From PubChem BioAssay (Tox21)
Records with an inconclusive call do not appear. Where a call stands in place of a potency, no number is given. Active and inactive are the calls of the source. Unless noted, the call rests on the fitted dose curve; in most records, active means well fitted curve in the direction sought with a large enough effect in the repeat runs; inconclusive means weak or mixed curves; inactive means no such curve, though single readings can be large; an effect the other way counts as inactive or inconclusive.

Legend:
[1] = qHTS assay to identify small molecule antagonists of the estrogen related receptor (ERR) signaling pathway (AID 1224819; further: nearly all actives have a fitted effect of over 50% in size)
Summary of the method: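 ERR reporter cell line (NTP) plated at 2,000 cells/well, settled 6 h at 37C/5% CO2, then exposed to LOPAC compounds for 18 h at 37C. One-Glo luciferase luminescence read after 30 min at room temperature.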

[2] = qHTS assay to identify small molecule agonists of the estrogen related receptor (ERR) signaling pathway (AID 1224820)
Summary of the method: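 After 6 h plating (2,000 cells/well) and 18 h compound treatment at 37 C, ERR cells were lysed with One-Glo and luminescence read after 30 min at room temperature.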

[3] = system: estrogen-related receptor alpha (ERRalpha) with PGC-1alpha coactivator, human; assay: qHTS assay to identify small molecule antagonists of the estrogen related receptor signaling pathway with the pleiotropic PPARgamma coactivator (PGC) (AID 1224821; calls by dose curve; further: nearly all actives have a fitted effect of over 50% in size)
Summary of the method: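 Luminescence from One-Glo luciferase reagent (30 min, room temperature) measured after 18 h compound treatment at 37 °C. Cells carry the PGC/ERR reporter and were seeded 6 h prior to dosing.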

[4] = qHTS assay to identify small molecule antagonists of the estrogen related receptor signaling pathway with the pleiotropic PPARgamma coactivator (PGC) cell viability counter screen (AID 1224822;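 further: viability read after 17.5 h compound exposure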)
Summary of the method: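 Cytotoxicity in the PGC/ERR cell line is assessed with CellTiter-Fluor, read as fluorescence intensity 30 min after reagent addition, following 17.5 h compound treatment at 37 C.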

[5] = qHTS assay to identify small molecule agonists of the estrogen related receptor signaling pathway with the pleiotropic PPARgamma coactivator (PGC) (AID 1224823)
Summary of the method: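 Luminescence from One-Glo reagent (30 min, room temperature) was read after 18 h compound treatment at 37 C of PGC/ERR cells plated 6 h beforehand; compounds delivered in DMSO by pin tool.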
Potency means the concentration at half of the fitted maximal effect.

O=c1ccn([C@@H]2O[C@H](COP(=O)(O)OP(=O)(O)O)[C@@H](O)[C@H]2O)c(=O)[nH]1
Potency [1]: inactive | Potency [2]: inactive | Potency [3]: inactive | Potency [4]: inactive | Potency [5]: inactive

CCCCCCC/C=C\CCCCCCCCC(=O)O
Potency [1]: inactive | Potency [2]: inactive | Potency [3]: inactive | Potency [4]: inactive | Potency [5]: inactive

CC(C)(NS(=O)(=O)c1ccc(Oc2ccc(F)cc2)cc1)C(=O)NO
Potency [1]: 2.46 µM (active) | Potency [2]: inactive | Potency [4]: inactive | Potency [5]: inactive

N#CC(=C(\N)Sc1ccccc1N)/C(C#N)=C(/N)Sc1ccccc1N
Potency [1]: 10.2 µM (active) | Potency [2]: inactive | Potency [3]: 9.81 µM (active) | Potency [4]: inactive | Potency [5]: inactive

O=C1NC(=O)c2cc(Nc3ccccc3)c(Nc3ccccc3)cc21
Potency [1]: 10.2 µM (active) | Potency [2]: inactive | Potency [3]: 20.3 µM (active) | Potency [5]: inactive

Cc1cccc(-c2[nH]c(C(C)(C)C)nc2-c2ccc3nccnc3c2)n1
Potency [1]: 10.2 µM (active) | Potency [2]: inactive | Potency [3]: 6.94 µM (active) | Potency [4]: 8.1 µM (active) | Potency [5]: inactive

O=C1NCc2c1c1c3ccccc3[nH]c1c1[nH]c3ccccc3c21
Potency [1]: 2.76 µM (active) | Potency [2]: inactive | Potency [3]: inactive | Potency [5]: inactive

CC[C@@H](C)[C@H]1O[C@]2(CC[C@@H]1C)C[C@@H]1C[C@@H](C/C=C(\C)[C@@H](O[C@H]3C[C@H](OC)[C@@H](O[C@H]4C[C@H](OC)[C@@H](O)[C@H](C)O4)[C@H](C)O3)[C@@H](C)/C=C/C=C3\CO[C@@H]4[C@H](O)C(C)=C[C@@H](C(=O)O1)[C@]34O)O2
Potency [1]: 12.3 µM (active) | Potency [2]: inactive | Potency [3]: 16.8 µM (active) | Potency [4]: 23.7 µM (active) | Potency [5]: inactive

CN(C)c1ccc(/C=C2\C(=O)Nc3ccccc32)cc1
Potency [1]: inactive | Potency [2]: 3.35 µM (active) | Potency [3]: inactive | Potency [5]: 3.1 µM (active)

NC[C@@H]1O[C@H](C23CC4CC(CC(C4)C2)C3)Cc2c1ccc(O)c2O
Potency [1]: 22.8 µM (active) | Potency [2]: inactive | Potency [3]: inactive | Potency [5]: inactive

Nc1ccc2c3c(cccc13)C(=O)NC2=O
Potency [1]: inactive | Potency [2]: inactive | Potency [3]: inactive | Potency [5]: inactive

CCCC(CCC)C(=O)OC1CC2CCC(C1)[N+]2(C)C (configuration not stated)
Potency [1]: inactive | Potency [2]: inactive | Potency [3]: inactive | Potency [4]: inactive | Potency [5]: inactive

O=C1c2ccccc2-c2n[nH]c3cccc1c23
Potency [1]: 26.6 µM (active) | Potency [2]: inactive | Potency [3]: inactive | Potency [5]: inactive

Cc1cc2c(cc1Cl)N(C(=O)Nc1ccc(Oc3cccnc3C)nc1)CC2
Potency [1]: 5.11 µM (active) | Potency [2]: inactive | Potency [3]: 12.8 µM (active) | Potency [5]: inactive
